In PubChem BioAssay AID1159580 (chemical genetic matrix, 2015):
About 2,000 (36%) of roughly 5,500 compounds were called active. Inconclusive results (about 18%) are left out. No stated cut-off is given here; in the data, active means normalized growth mostly below about 0.91 (no sharp cut-off); inconclusive means no clear call, values can overlap the other calls; inactive means mostly above about 0.92. Some of the results follow.

Test: chemical genetic growth profiling, strain panel (AID 1159580);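 further: tested at 20 µM; growth read once vehicle control cultures reached saturation at 30 °C; 1 = growth at the plate median or of vehicle wells; lower values mean less growth of the strain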
Conditions: growth OD

Measured: normalized growth

Cc1ccc(-c2cc(C(F)(F)F)nn2-c2ccc(S(N)(=O)=O)cc2)cc1
inactive: S. cerevisiae deletion strains, locus YJR075W, strain HOC1, active compounds read low 1.02 | S. cerevisiae deletion strains, locus YKL009W, strain mrt4, active compounds read low 0.965 | S. cerevisiae deletion strains, locus YKL068W, active compounds read low 1 | S. cerevisiae deletion strains, locus YKL085W, strain MDH1 (second series), active compounds read low 1 | S. cerevisiae deletion strains, locus YKL085W, strain MDH1, active compounds read low 1 | S. cerevisiae deletion strains, locus YKL160W, strain elf1, active compounds read low 1.03 | S. cerevisiae deletion strains, locus YKL190W, strain CNB1, active compounds read low 0.999 | S. cerevisiae deletion strains, locus YKR001C, strain vps1, active compounds read low 0.988 | S. cerevisiae deletion strains, locus YKR026C, strain gcn3, active compounds read low 1.03 | S. cerevisiae deletion strains, locus YKR091W, strain srl3, active compounds read low 1.02 | S. cerevisiae deletion strains, locus YLL001W, strain dnm1, active compounds read low 1.03 | S. cerevisiae deletion strains, locus YLL026W, active compounds read low 1.02 | S. cerevisiae deletion strains, locus YLL041C, strain sdh2, active compounds read low 1.02 | S. cerevisiae deletion strains, locus YLR027C, strain aat2, active compounds read low 1.02 | S. cerevisiae deletion strains, locus YLR039C, strain RIC1, active compounds read low 0.967 | S. cerevisiae deletion strains, locus YLR058C, strain SHM2, active compounds read low 0.998 | S. cerevisiae deletion strains, locus YLR102C, strain apc9, active compounds read low 1.01 | S. cerevisiae deletion strains, locus YLR113W, strain HOG1, active compounds read low 0.984 | S. cerevisiae deletion strains, locus YLR221C, strain rsa3, active compounds read low 1.03 | S. cerevisiae deletion strains, locus YLR258W, strain gsy2, active compounds read low 1.02 | S. cerevisiae deletion strains, locus YLR262C, strain YPT6 (second series), active compounds read low 1.01 | S. cerevisiae deletion strains, locus YLR262C, strain YPT6, active compounds read low 0.939 | S. cerevisiae deletion strains, locus YLR268W, strain sec22, active compounds read low 1.08 | S. cerevisiae deletion strains, locus YLR320W, strain mms22, active compounds read low 1.04 | S. cerevisiae deletion strains, locus YLR330W, strain CHS5, active compounds read low 1 | S. cerevisiae deletion strains, locus YLR342W, strain FKS1 (second series), active compounds read low 1.04 | S. cerevisiae deletion strains, locus YLR342W, strain FKS1, active compounds read low 1.03 | S. cerevisiae deletion strains, locus YLR357W, strain rsc2, active compounds read low 1.09 | S. cerevisiae deletion strains, locus YLR370C, strain arc18, active compounds read low 1.03 | S. cerevisiae deletion strains, locus YLR371W, strain rom2, active compounds read low 1.02 | S. cerevisiae deletion strains, locus YLR384C, strain iki3, active compounds read low 1.02 | S. cerevisiae deletion strains, locus YLR418C, strain cdc73, active compounds read low 1.01 | S. cerevisiae deletion strains, locus YML016C, strain PPZ1, active compounds read low 0.989 | S. cerevisiae deletion strains, locus YML032C, strain rad52, active compounds read low 1.05 | S. cerevisiae deletion strains, locus YML120C, strain ndi1, active compounds read low 1.03 | S. cerevisiae deletion strains, locus YML124C, strain tub3, active compounds read low 1.01 | S. cerevisiae deletion strains, locus YMR058W, strain fet3, active compounds read low 1.03 | S. cerevisiae deletion strains, locus YMR078C, strain ctf18, active compounds read low 1.02 | S. cerevisiae deletion strains, locus YMR125W, strain sto1, active compounds read low 1.03 | S. cerevisiae deletion strains, locus YMR129W, active compounds read low 1.02 | S. cerevisiae deletion strains, locus YMR205C, strain PFK2, active compounds read low 1.04 | S. cerevisiae deletion strains, locus YMR223W, strain ubp8, active compounds read low 0.999 | S. cerevisiae deletion strains, locus YMR231W, strain pep5, active compounds read low 1.03 | S. cerevisiae deletion strains, locus YMR263W, strain SAP30, active compounds read low 1.01 | S. cerevisiae deletion strains, locus YMR307W, strain GAS1, active compounds read low 0.959 | S. cerevisiae deletion strains, locus YNL067W, strain RPL9B, active compounds read low 1.02 | S. cerevisiae deletion strains, locus YNL071W, strain lat1, active compounds read low 1.02 | S. cerevisiae deletion strains, locus YNL128W, strain TEP1, active compounds read low 1.02 | S. cerevisiae deletion strains, locus YNL153C, strain GIM3, active compounds read low 1.03 | S. cerevisiae deletion strains, locus YNL183C, strain NPR1, active compounds read low 0.954 | S. cerevisiae deletion strains, locus YNL209W, strain ssb2, active compounds read low 1.02 | S. cerevisiae deletion strains, locus YNL233W, strain BNI4, active compounds read low 1.02 | S. cerevisiae deletion strains, locus YNL248C, strain rpa49, active compounds read low 1.03 | S. cerevisiae deletion strains, locus YNL250W, strain rad50, active compounds read low 1.02 | S. cerevisiae deletion strains, locus YNL271C, strain bni1, active compounds read low 1.01 | S. cerevisiae deletion strains, locus YNL298W, strain CLA4, active compounds read low 0.992 | S. cerevisiae deletion strains, locus YNL307C, strain MCK1, active compounds read low 1 | S. cerevisiae deletion strains, locus YNL322C, strain KRE1 (second series), active compounds read low 1.03 | S. cerevisiae deletion strains, locus YNL322C, strain KRE1, active compounds read low 0.997 | S. cerevisiae deletion strains, locus YNR049C, strain mso1, active compounds read low 1.03 | S. cerevisiae deletion strains, locus YNR052C, strain pop2, active compounds read low 1.01 | S. cerevisiae deletion strains, locus YOL006C, strain TOP1, active compounds read low 1 | S. cerevisiae deletion strains, locus YOL012C, strain htz1 0.962 | S. cerevisiae deletion strains, locus YOL147C, strain pex11, active compounds read low 1.01 | S. cerevisiae deletion strains, locus YOR001W, strain rrp6, active compounds read low 1.03 | S. cerevisiae deletion strains, locus YOR061W, strain CKA2, active compounds read low 0.998 | S. cerevisiae deletion strains, locus YOR069W, strain VPS5, active compounds read low 0.996 | S. cerevisiae deletion strains, locus YOR070C, strain gyp1, active compounds read low 1.02 | S. cerevisiae deletion strains, locus YOR080W, strain dia2, active compounds read low 1.05 | S. cerevisiae deletion strains, locus YOR083W, strain WHI5, active compounds read low 1.02 | S. cerevisiae deletion strains, locus YOR106W, strain vam3, active compounds read low 1.04 | S. cerevisiae deletion strains, locus YOR136W, strain idh2, active compounds read low 1.01 | S. cerevisiae deletion strains, locus YOR144C, strain elg1, active compounds read low 1.01 | S. cerevisiae deletion strains, locus YOR184W, strain ser1, active compounds read low 1.01 | S. cerevisiae deletion strains, locus YOR231W, strain MKK1, active compounds read low 0.968 | S. cerevisiae deletion strains, locus YOR265W, strain rbl2, active compounds read low 1.01 | S. cerevisiae deletion strains, locus YOR270C, strain vph1, active compounds read low 1.07 | S. cerevisiae deletion strains, locus YOR290C, strain snf2, active compounds read low 1.03 | S. cerevisiae deletion strains, locus YOR316C, strain cot1, active compounds read low 1.01 | S. cerevisiae deletion strains, locus YPL051W, strain arl3, active compounds read low 1.02 | S. cerevisiae deletion strains, locus YPL055C, strain LGE1, active compounds read low 0.986 | S. cerevisiae deletion strains, locus YPL078C, strain atp4, active compounds read low 1.02 | S. cerevisiae deletion strains, locus YPL106C, strain sse1, active compounds read low 1.04 | S. cerevisiae deletion strains, locus YPL240C, strain hsp82, active compounds read low 1.02 | S. cerevisiae deletion strains, locus YPL241C, strain CIN2, active compounds read low 0.995 | S. cerevisiae deletion strains, locus YPL256C, strain CLN2, active compounds read low 0.96 | S. cerevisiae deletion strains, locus YPR119W, strain clb2, active compounds read low 1.01 | S. cerevisiae deletion strains, locus YPR141C, strain kar3, active compounds read low 1 | S. cerevisiae deletion strains, locus YPR163C, strain tif3, active compounds read low 1.02 | S. cerevisiae deletion strains, locus YPR167C, strain met16, active compounds read low 1.01 | S. cerevisiae deletion strains, strain wtn01, active compounds read low 1.03 | S. cerevisiae strains, strain wild type, active compounds read low 0.996
